# This is part of a sample that, as a whole, favours compounds with a hit. Of some 83,000 tested, about 20% had one in any assay.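 Negative percent growth values reflect cell death: -40 means 40% of the cells present at the start died, and -100 means all died.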 A number with no mark means an inactive call. Activity calls are given as the source filed them. How the source made its calls: active means growth percent below 10; inactive means the rest.
# Tested on: MDA-MB-468 breast
# Assay: NCI-60 one-dose screen, 48 h (100 = growth as untreated, 0 = no growth, -100 = all killed)
# Details: 10 µM unless noted
row,Compound,growth
1,C[C@@H]1CN(Cc2ccc(/C=C/c3n[nH]c4ccc5nc(-c6cn[nH]c6C(F)(F)F)c6c(c5c34)CCCC6)cc2)C[C@H](C)O1,76.9%
2,Clc1ccc(C2CC(c3cccc(Nc4ccncc4)c3)=NN2c2ccc(Cl)cc2)cc1 (centres undefined),-35.3% (active)
3,C=CCn1c(SCC(=O)Nc2ccc(C(=O)/C=C/c3cc(OC)c(OC)c(OC)c3)cc2)nnc1-c1cc(-c2ccc(S(N)(=O)=O)cc2)nc2ccccc12,89.3%
4,Cc1cn(-c2nc3c(c(NCc4ccccc4)n2)COCC3)c2cccc(C(N)=O)c12,114% [0.5 µM]

# — PubChem BioAssay (NCI)
